Assay results: PubChem BioAssay
Calls of active or inactive are those of the source. Unless noted, how the calls were made is not given here.

How the values were obtained:
[1] = tested on: XIP peptide (Xip251-270) binding; assay: XIP fragment 251-270 binding compounds – biochemical, small-molecule microarray, fluorescence 635/667 nm, 0.1 µg/mL protein, primary screen (AID 1182); conditions: fluorescent protein binding, 635 nm, higher = more signal, called active from +8 up or from −8 down
[2] = tested on: XIP peptide (Xip251-270); assay: compounds binding XIP fragment 251-270 – biochemical, small-molecule microarray, fluorescence 635/667 nm, 0.5 µg/mL protein, primary screen (AID 1183); conditions: fluorescence 635 nm, higher = more signal
[3] = blood-stage malaria parasite viability loss – strain 3D7, DAPI fluorescence, 100 nL, primary screen (AID 1184);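 further: parasites grown inside human red blood cells in medium with human serum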; conditions: P. falciparum 3D7 growth, 3 d, higher = more signal
[4] = target: Homeobox protein Hox-A13 (Mus musculus) (UniProt Q62424); assay: disruptors of Hoxa13 oligonucleotide interaction – biochemical, fluorescence polarization, labeled oligonucleotide, primary screen (AID 1185); conditions: Hoxa13:DNA binding, 15 min, higher = more signal, called active from +8 up or from −8 down
[5] = blockers of DNA damage checkpoint Chk1 activation – imaging, HeLa, hydroxyurea, phospho-Chk1 antibody, percent positive cells, primary screen (AID 1186); conditions: hydroxyurea-induced phospho-Chk1 immunofluorescence imaging, higher = more signal
[6] = blockers of DNA damage checkpoint Chk1 activation – imaging, HeLa, hydroxyurea, phospho-Chk1 nuclear intensity, primary screen (AID 1187); conditions: hydroxyurea-induced phospho-Chk1 immunofluorescence imaging, higher = more signal

Chain of Homeobox protein Hox-A13 (Mus musculus) (Q62424 whole entry, looked up): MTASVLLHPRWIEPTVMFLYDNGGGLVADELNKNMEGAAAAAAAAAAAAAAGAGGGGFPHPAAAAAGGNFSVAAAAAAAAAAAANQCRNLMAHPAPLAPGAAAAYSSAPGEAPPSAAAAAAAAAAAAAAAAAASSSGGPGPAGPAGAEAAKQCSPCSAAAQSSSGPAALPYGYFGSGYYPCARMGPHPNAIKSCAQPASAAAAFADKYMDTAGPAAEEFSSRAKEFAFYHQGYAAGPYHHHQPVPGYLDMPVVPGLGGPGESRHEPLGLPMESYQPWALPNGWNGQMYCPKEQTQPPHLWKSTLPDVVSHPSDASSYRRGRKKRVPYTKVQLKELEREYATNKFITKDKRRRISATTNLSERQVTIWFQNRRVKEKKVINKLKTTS

| Structure (SMILES) | composite z-score [1] | composite z-score [2] | z-score [3] | z-score [4] | z-score [5] | z-score [6] |
| --- | --- | --- | --- | --- | --- | --- |
| C=CCC(OC(C)=O)[C@@H]1[C@@H](N(Cc2ccc(-c3cccc(C(F)(F)F)c3)o2)C(=O)c2cccc3ccccc23)c2cc(OCCCO)ccc2N1C(=O)c1ccc(-c2ccccc2)cc1 (stereo not given in full) | -0.0517 (inactive) | -0.131 | -3 | -2.39 (inactive) | -0.403 (inactive) | -0.16 (inactive) |
| C[C@@]1([C@@H](NC(=O)c2cccs2)c2ccc(-c3ccccc3)cc2)C[C@H]1C1CCCCC1 | -0.592 (inactive) | -0.0139 | -0.972 | -0.431 (inactive) | 0.193 (inactive) | -0.421 (inactive) |
| CCOC(=O)C[C@H]1[C@H](OC(=O)Cc2ccc3c(c2)OCO3)[C@@H](NC(=O)c2ccccc2)c2cc(OCCCO)ccc2N1C(=O)c1ccccc1 | -0.0294 (inactive) | 0.643 | -0.385 | -3.12 (inactive) | -0.454 (inactive) | -0.342 (inactive) |
| CC(C)[Si](C#C[Si](C(C)C)(C(C)C)C(C)C)(O[C@H](C)c1cn(Cc2cccc(Cl)c2)nn1)C(C)C | -0.109 (inactive) | -0.0612 | 0.293 | 0.702 (inactive) | 0.0695 (inactive) | 0.153 (inactive) |
| CC[C@@H]1[C@@H]2C3C(=O)N(CC)C(=O)C3CC(=O)[C@@H]2[C@H](c2ccc(C)cc2)N1S(=O)(=O)c1ccc(C)cc1 (stereo not given in full) | -0.363 (inactive) | 0.73 | -0.226 | -3.54 (inactive) | -1.51 (inactive) | -1.33 (inactive) |
| C[N+](C)(C)CCCC[C@@H]1NC(=O)[C@H]2C[C@@H](C(=O)NCCCCCCN)[C@@H](c3cccc(OCCO)c3)N2C1=O | 1.25 (inactive) | 0.527 | -0.997 | -2.38 (inactive) | -0.699 (inactive) | -0.146 (inactive) |
| COCCOC(=O)N1C(=O)[C@@]2(c3cc(C#Cc4ccc(OC)cc4)ccc31)[C@H](C(=O)N1CCc3cc(OC)c(OC)cc3C1)[C@H]1C(=O)O[C@H](c3ccccc3)[C@H](c3ccccc3)N1[C@@H]2c1ccc(O)cc1 | 1.64 (inactive) | 0.759 | -1.65 | -0.63 (inactive) | -0.241 (inactive) | -0.261 (inactive) |
| O=C1N(CCS(=O)(=O)c2ccccc2)Cc2ccccc2C[C@@]12COC(c1ccc(OCCCO)cc1)=N2 | 0.913 (inactive) | 0.82 | -2.05 | -4.6 (inactive) | -1.03 (inactive) | -1.29 (inactive) |
| CC(C)c1ccc(NN2C(C(O)c3cccs3)C=CC3C(=O)N(c4ccccc4)C(=O)C32)cc1 (stereo not given) | 0.213 (inactive) | 0.499 | -0.512 | -3.33 (inactive) | 0.847 (inactive) | 0.219 (inactive) |
| C[C@]12C(=O)N(CCCCCO)[C@@H]3C(=O)N(c4ccc(Cl)cc4)CC=CC31O[C@@H]1/C=C\CCCOC(=O)C12 (stereo not given in full) | 0.951 (inactive) | 0.0211 | 1.77 | -4.29 (inactive) | 0.0276 (inactive) | 0.596 (inactive) |
| Cc1ccc(C(C)CC(O)C2C=CC3C(=O)N(Cc4ccccc4)C(=O)C3N2n2cnnc2)o1 (stereo not given) | 0.831 (inactive) | 0.731 | -0.981 | -2.57 (inactive) | 0.0591 (inactive) | -0.208 (inactive) |
| Cc1ccccc1C(O)C1C=CC2C(=O)N(Cc3ccccc3)C(=O)C2N1n1cnnc1 (stereo not given) | 0.598 (inactive) | 0.58 | -0.318 | -3.23 (inactive) | 0.135 (inactive) | -0.544 (inactive) |
| COc1ccc([Si](C)(C)[C@H]2[C@H](CC(=O)N3CCC[C@H]3CO)O[C@@]3(C(=O)N(Cc4ccc(N5C(=O)c6cccc7cccc5c67)cc4)c4ccccc43)[C@@H]2C)cc1 | 0.531 (inactive) | 0.803 | -1.95 | -3.9 (inactive) | 0.171 (inactive) | -0.4 (inactive) |
| C=C[C@H](C)[C@H](OC(=O)Nc1ccc(SC)cc1)c1ccc(O)c2ccccc12 | 0.273 (inactive) | 0.151 | -0.243 | -5.27 (inactive) | -0.08 (inactive) | -0.437 (inactive) |
| CCC[C@@H]1C[C@@]1(CCC)[C@@H](NC(=O)c1cccs1)c1ccc(Cl)cc1 | -0.0569 (inactive) | 0.0455 | -0.76 | -1.93 (inactive) | -0.248 (inactive) | -0.143 (inactive) |
| COC(=O)[C@]1(Cc2ccccc2CN=[N+]=[N-])N=C(c2ccc(OCCCO)cc2)O[C@@H]1c1ccccc1 | 0.0835 (inactive) | 0.534 | -2.17 | -4.62 (inactive) | -0.346 (inactive) | -0.91 (inactive) |
| Cc1ccccc1C(O)C1C=CC2C(=O)N(C)C(=O)C2N1Nc1ccc([N+](=O)[O-])cc1[N+](=O)[O-] (stereo not given) | 3.99 (inactive) | 0.476 | 0.368 | -4.08 (inactive) | 0.348 (inactive) | -0.0828 (inactive) |
| O=C1O[C@H](c2ccccc2)[C@H](c2ccccc2)N2[C@H]1[C@@H](C(=O)N1CCN(c3ncccn3)CC1)[C@]1(C(=O)Nc3ccc(C#CCCO)cc31)[C@H]2c1ccc(OCCO)cc1 | 0.756 (inactive) | 0.853 | -1.9 | -0.587 (inactive) | 0.177 (inactive) | 0.923 (inactive) |
| COc1cccc(C[C@H]2C[C@@H](CO[Si](C(C)C)(C(C)C)C(C)C)N3C(=O)[C@]4(C(C)=O)O[C@]23[C@H]2C(=O)N(C)C(=O)[C@H]24)c1 | 0.0522 (inactive) | 0.459 | -0.281 | -3.12 (inactive) | 0.527 (inactive) | 0.139 (inactive) |
| O=C1O[C@H](c2ccccc2)[C@H](c2ccccc2)N2[C@H]1[C@@H](C(=O)NC[C@H](O)c1ccccc1)[C@]1(C(=O)Nc3ccccc31)[C@H]2c1ccccc1OCCO | 2.18 (inactive) | 0.807 | -0.635 | -3.48 (inactive) | -0.517 (inactive) | -0.538 (inactive) |
| CC(C)C[C@@H]1NC(=O)[C@@H]2C[C@H](C(=O)NCc3ccc(F)cc3)[C@H](c3ccc(O)cc3)N2C1=O | 0.8 (inactive) | 0.655 | -0.395 | -1.41 (inactive) | 0.13 (inactive) | 0.0555 (inactive) |
| C=C(CCCC)/C(=C/C[C@@H](OC(=O)c1ccncc1)c1ccccc1OCCO)c1cc(C(=O)OC)ccc1OC | 0.711 (inactive) | -0.127 | -2.98 | -3.47 (inactive) | -0.585 (inactive) | 0.185 (inactive) |
| C[N+](C)(C)CCCCCCNC(=O)[C@@H]1C[C@@H]2C(=O)NCC(=O)N2[C@@H]1c1cccc(OCCO)c1 | 0.525 (inactive) | 0.421 | -0.848 | -4.4 (inactive) | -0.177 (inactive) | -0.261 (inactive) |
| C#CCNS(=O)(=O)N(C)C | 0.153 (inactive) | 0.0198 | -0.265 | -0.146 (inactive) | -0.271 (inactive) | 0.0602 (inactive) |
| NC(=O)NCC#Cc1ccc2c(c1)[C@]1(C(=O)N2)[C@H](c2ccc(OCCO)cc2)N2[C@H](c3ccccc3)[C@H](c3ccccc3)OC(=O)[C@H]2[C@@H]1C(=O)N1CCCCCCC1 | 2.2 (inactive) | 0.501 | -0.765 | -9.12 (active) | -0.0375 (inactive) | -0.265 (inactive) |
